# Measured values from PubChem BioAssay (NCI).
# Compounds without any hit were thinned out: in the full panel of roughly 83,000, 20% have a hit.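 96-well plates, one dose, 48 hours. Percent growth reported; active if below 10.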 Values without a mark were called inactive. Calls of active or inactive are those of the source.
# Key:
# Test in all cases: NCI-60 one-dose screen, 48 h (100 = growth as untreated, 0 = no growth, -100 = all killed)
# Details in all cases: 10 µM unless noted
# SK-MEL-2 melanoma = test system: SK-MEL-2 melanoma
# EKVX NSCLC = test system: EKVX NSCLC
# SN12C renal = test system: SN12C renal
# UO-31 renal = test system: UO-31 renal
# TK-10 renal = test system: TK-10 renal
# ACHN renal = test system: ACHN renal
# CAKI-1 renal = test system: CAKI-1 renal
# A498 renal = test system: A498 renal
# CCRF-CEM leukemia = test system: CCRF-CEM leukemia
# MOLT-4 leukemia = test system: MOLT-4 leukemia
Structure (SMILES),growth (SK-MEL-2 melanoma),growth (EKVX NSCLC),growth (SN12C renal),growth (UO-31 renal),growth (TK-10 renal),growth (ACHN renal),growth (CAKI-1 renal),growth (A498 renal),growth (CCRF-CEM leukemia),growth (MOLT-4 leukemia)
Cc1ccccc1NC(=O)Nc1nc2ccc([N+](=O)[O-])cc2s1,-9.75% (active),10.3%,6.76% (active),9.02% (active),12.2%,3.8% (active),-19.4% (active),-24.7% (active),16.2%,12.5%
O=C(O)CC1CCN(c2ccc3nnc(Cl)n3n2)CC1,106%,99.1%,98.4%,81.5%,102%,98.6%,95.8%,90.2%,111%,109%
O=S1SC(c2ccccc2)=NN1c1cc(F)cc(F)c1 (stereo not given),68.1%,38%,33.1%,22.7%,85.8%,51.5%,52.4%,12.7%,18.8%,17.5%
O=c1c2cc(-c3ccc(F)cc3F)ccc2n(Nc2ccccc2)c(=O)n1-c1cccc(C(F)(F)F)c1,-11.2% (active),6.49% (active),3.98% (active),4.59% (active),11.3%,2.25% (active),-10.6% (active),-18.1% (active),15.5%,6.73% (active)
NC1[C@H]2CN(c3cnc(C(=O)Nc4cc(F)cc5cccnc45)cn3)C[C@@H]12 (stereo not given in full),92.5%,82.1%,69.8%,44.6%,87.7%,32.5%,49.9%,75.4%,30%,18.1%
CC(Nc1ncnc2ccc(-c3cnc(N)nc3)cc12)c1ccccc1 (stereo not given),60.8%,13.5%,22.1%,9.12% (active),-8.21% (active),16.9%,16.7%,11.5%,36.4%,30.3%
CCc1cccc2c3c(sc12)C(c1ccc(F)cc1)C(C#N)=C(/N=C/c1ccc(Cl)cc1)O3 (stereo not given),-7.31% (active),47.8%,32.4%,39.2%,93.5%,32.3%,41.5%,-10.4% (active),20.7%,25.4%
CCOC(=O)C(=O)Nc1ccc2c(ccn2C(=O)c2cccc(F)c2)c1,99.8%,82.8%,101%,88.2%,97.6%,80.2%,92.7%,84.2%,2.8% (active),107%
C#Cc1nc(C(=O)NCCCCCCC(=O)NO)cs1,8.08% (active),53.5%,36.7%,-91.3% (active),-14.2% (active),-86.5% (active),-80.2% (active),-95.1% (active),-41.4% (active),-26.1% (active)
C[C@]12CC[C@H]3[C@@H](CC=C4C[C@@H](O)CC[C@@]43C)[C@@H]1CC[C@@H]2[C@](C)(O)CCc1cccnc1,79.8%,36.7%,79.9%,63.8%,84.3%,60.7%,69.1%,72.8%,59.8%,48.9%
COc1ccc(CC(C)=C(c2ccc(OCCN3CCCC3)cc2)c2ccc(OCCN3CCCC3)cc2)cc1,-91.8% (active),-90.8% (active),-82.9% (active),-94.9% (active),-94.4% (active),-96% (active),-89.1% (active),-87.5% (active),-40.8% (active),-60.3% (active)
Cc1ccc(S(=O)(=O)c2nc(-c3ccc(F)cc3)oc2S(C)(=O)=O)cc1,86.3%,91.8%,67.4%,54.1%,93.1%,-91.8% (active),41.8%,102%,-14.8% (active),2.92% (active)
O=C(COc1ccc(/C=C2\C(=O)Nc3cc(Cl)ccc32)cc1)Nc1ccc(Cl)cc1,95.6%,78.2%,78.9%,46.5%,127%,57.8%,55.4%,102%,48.9%,50.1%
C[C@H](Nc1ncnc2ccc(-c3cnc(Cl)c(NS(C)(=O)=O)c3)cc12)c1ccccc1,-84.9% (active),-34.3% (active),13.4%,-63.5% (active),-82.3% (active),9.8% (active),-22.4% (active),-23.8% (active),7.38% (active),-16.5% (active)
CC[C@H](CC[C@@H](C)[C@H]1CC[C@H]2[C@@H]3CC(=O)C4=CC(=O)/C(=C/c5ccc([N+](=O)[O-])cc5)C[C@]4(C)[C@H]3CC[C@]12C)C(C)C,114%,109%,98.4%,79.6%,104%,93.9%,90.8%,108%,56.1%,84.3%
O=C(CSc1nnc(-c2cccs2)n1-c1ccccc1)Nc1ccccc1F,95.8%,94.6%,99.1%,77.4%,110%,92.5%,55.6%,79.9%,76.9%,72%
Nc1ccc(Nc2ncnc3sc4c(c23)CCN(Cc2ccccc2)C4)cc1,109%,102%,96.8%,83.8%,134%,91.7%,90.8%,95.3%,95.1%,87.8%
CC1CC(=O)C2=C(C1)Nc1ccc(Br)cc1CC2c1c[nH]c2ccc(Br)cc12 (stereo not given),37.3%,41.2%,53.6%,50.9%,79.4%,48.6%,38.1%,19.7%,29.7%,35.8%
COc1ccc(NC2=C(Br)C(=O)C(C)=C(C)C2=O)cc1OC,106%,80.8%,100%,83.5%,165%,99.7%,99.1%,95%,-27.9% (active),-41.6% (active)
CCN(CC)c1ccc(/C=N/NC(=O)c2ccc(S(N)(=O)=O)cc2)c(O)c1,47.2%,15.9%,28.3%,7.5% (active),37.4%,14.8%,22.1%,24%,9.4% (active),11.2%
C#CCN(C)CCCOc1ccc(NC(=O)CCCCCCCCC(=O)NO)cc1Cl,96.7%,68.8%,95.9%,51.7%,63.1%,80.4%,78.6%,81.1%,30.5%,43.2%
Cc1cc(Br)ccc1-n1cc(C#N)c(N)c1C(=O)c1ccc(Br)cc1,108%,97.8%,110%,80.1%,87%,97.2%,91.6%,114%,96.6%,108%
CC(=O)Nc1nc(C)c(-c2csc(Nc3ccccc3)n2)s1,18.8%,-0.417% (active),24.4%,10.9%,31.4%,17.2%,28.6%,16%,27.1%,16.6%
O=C(N/N=C\c1ccc(F)cc1)c1ccc2nc(-c3ccc(Br)cc3)[nH]c2c1,83.2%,53.1%,29.4%,55.4%,42.4%,12%,43%,80.8%,53.6%,31.7%
Cc1csc(/N=C(N)/N=C(\N)c2cccnc2)n1,68.2%,82.8%,80.1%,77.7%,116%,78.4%,60.1%,59.6%,79.2%,83%
O=S(=O)(NCCCNc1nccc(-c2[nH]c(-c3ccccc3)nc2-c2ccc(F)c(O)c2)n1)c1ccccc1,31.6%,102%,107%,144%,154%,95.4%,105%,114%,47.9%,51.3%
